# The supplement of paper PMC8728848
# This excerpt belongs to a sample that is enriched for the strongest signals.
# Legend:
# Test in all cases: glycan array binding signal (z-score within array); higher = stronger binding
# Conditions in all cases: glycan notation: IUPAC condensed, linker removed
# Fuc(a1-2)Gal(b1-4)Glc = target: Fuc(a1-2)Gal(b1-4)Glc
# Outline: (§1)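 The binding signal is a Z-score computed within each array. Data were drawn from 3228 arrays in the Consortium for Functional Glycomics database, restricted to those with a known protein sequence. Scores were averaged over arrays of the same protein sequence at different concentrations or buffers, and over linkers, and negative values can be taken as non-binding.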
# [1] = target: Fuc(a1-2)Gal(b1-4)[Fuc(a1-3)]GlcNAc(b1-3)[Neu5Ac(a2-6)Gal(b1-4)GlcNAc(b1-6)]Gal(b1-4)Glc
# Outline: as §1
# [2] = target: Fuc(a1-2)Gal6S(b1-4)Glc6S
# Outline: as §1
# [3] = target: Fuc(a1-2)[GalNAc(a1-3)]Gal(b1-4)GlcNAc(b1-2)Man(a1-3)[Fuc(a1-2)[GalNAc(a1-3)]Gal(b1-4)GlcNAc(b1-2)Man(a1-6)]Man(b1-4)GlcNAc(b1-4)GlcNAc
# Outline: as §1
# [4] = target: Fuc(a1-3)[Gal(b1-4)]GlcNAc(b1-3)Gal(b1-4)[Fuc(a1-3)]GlcNAc(b1-3)Gal(b1-4)[Fuc(a1-3)]GlcNAc
# Outline: as §1
# [5] = target: Fuc(a1-3)[GalNAc(b1-4)]GlcNAc6S
# Outline: as §1
# [6] = target: Gal(a1-3)Gal(b1-3)[Fuc(a1-4)]GlcNAc(b1-2)Man(a1-3)[Gal(a1-3)Gal(b1-3)[Fuc(a1-4)]GlcNAc(b1-2)Man(a1-6)]Man(b1-4)GlcNAc(b1-4)GlcNAc
# Outline: as §1
# [7] = target: Gal(a1-3)Gal(b1-4)GlcNAc(b1-2)Man
# Outline: as §1
# [8] = target: Gal(a1-3)Gal(b1-4)GlcNAc(b1-3)GalNAc
# Outline: as §1
# [9] = target: Gal(a1-3)Gal(b1-4)GlcNAc(b1-6)GalNAc
# Outline: as §1
# Gal(b1-3)Gal = target: Gal(b1-3)Gal
# Outline: as §1
# Gal(b1-3)GalNAc = target: Gal(b1-3)GalNAc
# Outline: as §1
# [10] = target: Gal(b1-3)GalNAc(a1-3)[Fuc(a1-2)]Gal(b1-4)GlcNAc
# Outline: as §1
# [11] = target: Gal(b1-3)GlcNAc(a1-6)Gal(b1-4)GlcNAc
# Outline: as §1
# [12] = target: Gal(b1-3)GlcNAc(b1-3)Gal(b1-3)GlcNAc
# Outline: as §1
# [13] = target: Gal(b1-3)GlcNAc(b1-3)Gal(b1-4)GlcNAc(b1-2)[Gal(b1-3)GlcNAc(b1-3)Gal(b1-4)GlcNAc(b1-6)]Man(a1-6)[Gal(b1-3)GlcNAc(b1-3)Gal(b1-4)GlcNAc(b1-2)Man(a1-3)]Man(b1-4)GlcNAc(b1-4)[Fuc(a1-6)]GlcNAc
# Outline: as §1
# [14] = target: Gal(b1-3)[Neu5Ac(a2-6)]GlcNAc(b1-4)Gal(b1-4)Glc
# Outline: as §1
# [15] = target: Gal(b1-4)GlcNAc(b1-2)Man(a1-6)[Man(a1-3)]Man(b1-4)GlcNAc(b1-4)GlcNAc
# Outline: as §1
# [16] = target: Gal(b1-4)GlcNAc(b1-2)[Gal(b1-4)GlcNAc(b1-6)]Man(a1-6)[Gal(b1-4)GlcNAc(b1-2)Man(a1-3)]Man(b1-4)GlcNAc(b1-4)[Fuc(a1-6)]GlcNAc
# Outline: as §1
# [17] = target: Gal(b1-4)GlcNAc(b1-3)Gal(b1-4)Glc
# Outline: as §1
# [18] = target: Gal(b1-4)GlcNAc(b1-3)Gal(b1-4)GlcNAc(b1-2)[Gal(b1-4)GlcNAc(b1-3)Gal(b1-4)GlcNAc(b1-6)]Man(a1-6)[Gal(b1-4)GlcNAc(b1-3)Gal(b1-4)GlcNAc(b1-2)Man(a1-3)]Man(b1-4)GlcNAc(b1-4)GlcNAc
# Outline: as §1
# [19] = target: Gal(b1-4)GlcNAc(b1-3)Gal(b1-4)GlcNAc(b1-2)[Gal(b1-4)GlcNAc(b1-3)Gal(b1-4)GlcNAc(b1-6)]Man(a1-6)[Gal(b1-4)GlcNAc(b1-3)Gal(b1-4)GlcNAc(b1-2)Man(a1-3)]Man(b1-4)GlcNAc(b1-4)[Fuc(a1-6)]GlcNAc
# Outline: as §1
# [20] = target: Gal(b1-4)GlcNAc(b1-3)Gal(b1-4)GlcNAc(b1-3)Gal(b1-4)GlcNAc(b1-2)Man(a1-3)[Gal(b1-4)GlcNAc(b1-3)Gal(b1-4)GlcNAc(b1-3)Gal(b1-4)GlcNAc(b1-2)Man(a1-6)]Man(b1-4)GlcNAc(b1-4)GlcNAc
# Outline: as §1
# [21] = target: Gal(b1-4)GlcNAc(b1-3)Gal(b1-4)GlcNAc(b1-3)Gal(b1-4)GlcNAc(b1-3)Gal(b1-4)GlcNAc(b1-3)Gal(b1-4)GlcNAc(b1-2)[Gal(b1-4)GlcNAc(b1-3)Gal(b1-4)GlcNAc(b1-3)Gal(b1-4)GlcNAc(b1-3)Gal(b1-4)GlcNAc(b1-3)Gal(b1-4)GlcNAc(b1-6)]Man(a1-6)[Gal(b1-4)GlcNAc(b1-3)Gal(b1-4)GlcNAc(b1-3)Gal(b1-4)GlcNAc(b1-3)Gal(b1-4)GlcNAc(b1-3)Gal(b1-4)GlcNAc(b1-2)Man(a1-3)]Man(b1-4)GlcNAc(b1-4)[Fuc(a1-6)]GlcNAc
# Outline: as §1
# [22] = target: Gal(b1-4)GlcNAc(b1-3)GalNAc
# Outline: as §1
# [23] = target: Gal(b1-4)GlcNAc(b1-6)[Gal(b1-4)GlcNAc(b1-3)]GalNAc
# Outline: as §1
# Gal3S(b1-4)Glc = target: Gal3S(b1-4)Glc
# Outline: as §1
# Gal6S(b1-4)GlcNAc6S = target: Gal6S(b1-4)GlcNAc6S
# Outline: as §1
# GlcA(b1-3)Gal = target: GlcA(b1-3)Gal
# Outline: as §1
# [24] = target: GlcA3S(b1-3)Gal(b1-4)GlcNAc(b1-3)Gal(b1-4)Glc
# Outline: as §1
# [25] = target: GlcNAc(a1-4)Gal(b1-4)GlcNAc(b1-3)Gal(b1-4)[Fuc(a1-3)]GlcNAc(b1-3)Gal(b1-4)[Fuc(a1-3)]GlcNAc
# Outline: as §1
# [26] = target: GlcNAc(b1-2)[GlcNAc(b1-6)]Man(a1-6)[GlcNAc(b1-2)Man(a1-3)]Man(b1-4)GlcNAc(b1-4)GlcNAc
# Outline: as §1
# [27] = target: GlcNAc(b1-3)Gal(b1-3)GalNAc
# Outline: as §1
# [28] = target: GlcNAc(b1-3)Gal(b1-4)GlcNAc(b1-3)Gal(b1-4)GlcNAc(b1-3)Gal(b1-4)GlcNAc(b1-2)Man(a1-3)[GlcNAc(b1-3)Gal(b1-4)GlcNAc(b1-3)Gal(b1-4)GlcNAc(b1-3)Gal(b1-4)GlcNAc(b1-2)Man(a1-6)]Man(b1-4)GlcNAc(b1-4)GlcNAc
# Outline: as §1
# [29] = target: GlcNAc(b1-3)Gal(b1-4)GlcNAc(b1-3)Gal(b1-4)GlcNAc(b1-3)Gal(b1-4)GlcNAc(b1-2)[GlcNAc(b1-3)Gal(b1-4)GlcNAc(b1-3)Gal(b1-4)GlcNAc(b1-3)Gal(b1-4)GlcNAc(b1-6)]Man(a1-6)[GlcNAc(b1-3)Gal(b1-4)GlcNAc(b1-3)Gal(b1-4)GlcNAc(b1-3)Gal(b1-4)GlcNAc(b1-2)Man(a1-3)]Man(b1-4)GlcNAc(b1-4)[Fuc(a1-6)]GlcNAc
# Outline: as §1
# GlcNAc(b1-3)Man = target: GlcNAc(b1-3)Man
# Outline: as §1
# GlcNAc(b1-4)GlcNAc = target: GlcNAc(b1-4)GlcNAc
# Outline: as §1
# [30] = target: Kdn(a2-3)Gal(b1-4)[Fuc(a1-3)]GlcNAc
# Outline: as §1
# [31] = target: Man(a1-3)[Man(a1-6)]Man(a1-6)[Man(a1-3)]Man(b1-4)GlcNAc(b1-4)GlcNAc
# Outline: as §1
# [32] = target: Neu5Ac(a2-3)Gal(b1-4)GlcNAc(b1-3)Gal(b1-4)GlcNAc
# Outline: as §1
# [33] = target: Neu5Ac(a2-3)Gal(b1-4)GlcNAc(b1-3)Gal(b1-4)GlcNAc(b1-6)[Gal(b1-3)]GalNAc
# Outline: as §1
# [34] = target: Neu5Ac(a2-6)Gal(b1-4)GlcNAc(b1-2)[Neu5Ac(a2-6)Gal(b1-4)GlcNAc(b1-4)]Man(a1-3)[GlcNAc(b1-4)][Neu5Ac(a2-6)Gal(b1-4)GlcNAc(b1-2)[Neu5Ac(a2-6)Gal(b1-4)GlcNAc(b1-6)]Man(a1-6)]Man(b1-4)GlcNAc(b1-4)GlcNAc
# Outline: as §1
# [35] = target: Neu5Ac(a2-6)Gal(b1-4)GlcNAc(b1-3)Gal(b1-4)GlcNAc(b1-3)[Neu5Ac(a2-6)Gal(b1-4)GlcNAc(b1-3)Gal(b1-4)GlcNAc(b1-6)]GalNAc
# Outline: as §1
# [36] = target: Neu5Ac(a2-6)Gal(b1-4)GlcNAc(b1-6)GalNAc
# Outline: as §1
# [37] = target: Neu5Ac(a2-6)Gal(b1-4)GlcNAc6S
# Outline: as §1
# [38] = target: Neu5Ac(a2-8)Neu5Ac(a2-8)Neu5Ac(a2-3)[GalNAc(b1-4)]Gal(b1-4)Glc
# Outline: as §1
# [39] = target: Neu5Ac(a2-8)Neu5Ac(a2-8)Neu5Ac(a2-8)Neu5Ac(a2-3)[GalNAc(b1-4)]Gal(b1-4)Glc
# Outline: as §1
# [40] = target: Neu5Ac(a2-8)Neu5Gc(a2-3)Gal(b1-4)GlcNAc
# Outline: as §1
binder,measurement,setting,value
PX14351B-bth-512-36-512 (Bacteroides thetaiotaomicron) (protein) ASETQQWKTLEDTRSALMGVYGLTRAALADNNTHWICGDLRKGDFTVYKRSDLQAVSDNELNKPYDLLKKVSNWRRFYAVINAASVFMEKAPRTVELDRSYSEQNLKYDIAQVRALRAFAYFYMVRIWGDVPLVTYSYDNGTFPSMPRTDAQTVLSYAKAELLTAIEDLPYQYGTQTNLYYGSYGAQWQGKLFNKLSAYSVLAHICAWQGNYAEAETYSAFIIDHASEINAKYTSIADLTSETGLFYSNASVKGSRILGFNFAHNDNEATQSGHLEQLTLAYPLVQKSYPEIYISKDSLFSIFTNFDDLRFGIIDTIKYSSYYVQNLNEETPVFSKIKIIQDGSAKDNDFGVFGSSIVFTRLEDITLLRAEALCALNRSTEAVSYLNMIRTNRGLREVSFKKDFGNNRESLIAEIFEERRRELMGEGWRWYDLVRRQKLMKDNEAFLRLISSGGIYWPVSEDIITANSQIEQNEFWK,glycan array binding signal (z-score),Fuc(a1-2)Gal(b1-4)Glc,-0.31
same,glycan array binding signal (z-score),[1],-0.143
same,glycan array binding signal (z-score),[2],-0.262
same,glycan array binding signal (z-score),[3],1.76
same,glycan array binding signal (z-score),[4],0.19
same,glycan array binding signal (z-score),[5],-0.185
same,glycan array binding signal (z-score),[6],17.9
same,glycan array binding signal (z-score),[7],-0.075
same,glycan array binding signal (z-score),[8],0.527
same,glycan array binding signal (z-score),[9],-0.314
same,glycan array binding signal (z-score),Gal(b1-3)Gal,-0.39
same,glycan array binding signal (z-score),Gal(b1-3)GalNAc,-0.25
same,glycan array binding signal (z-score),[10],0.364
same,glycan array binding signal (z-score),[11],0.113
same,glycan array binding signal (z-score),[12],-0.074
same,glycan array binding signal (z-score),[13],9.18
same,glycan array binding signal (z-score),[14],-0.273
same,glycan array binding signal (z-score),[15],-0.288
same,glycan array binding signal (z-score),[16],2.5
same,glycan array binding signal (z-score),[17],-0.34
same,glycan array binding signal (z-score),[18],0.755
same,glycan array binding signal (z-score),[19],2.73
same,glycan array binding signal (z-score),[20],3.44
same,glycan array binding signal (z-score),[21],2.11
same,glycan array binding signal (z-score),[22],-0.256
same,glycan array binding signal (z-score),[23],1.91
same,glycan array binding signal (z-score),Gal3S(b1-4)Glc,-0.16
same,glycan array binding signal (z-score),Gal6S(b1-4)GlcNAc6S,-0.34
same,glycan array binding signal (z-score),GlcA(b1-3)Gal,-0.428
same,glycan array binding signal (z-score),[24],-0.114
same,glycan array binding signal (z-score),[25],-0.049
same,glycan array binding signal (z-score),[26],-0.115
same,glycan array binding signal (z-score),[27],-0.128
same,glycan array binding signal (z-score),[28],-0.068
same,glycan array binding signal (z-score),[29],0.033
same,glycan array binding signal (z-score),GlcNAc(b1-3)Man,-0.006
same,glycan array binding signal (z-score),GlcNAc(b1-4)GlcNAc,-0.165
same,glycan array binding signal (z-score),[30],-0.287
same,glycan array binding signal (z-score),[31],-0.271
same,glycan array binding signal (z-score),[32],-0.265
same,glycan array binding signal (z-score),[33],0.652
same,glycan array binding signal (z-score),[34],0.217
same,glycan array binding signal (z-score),[35],-0.33
same,glycan array binding signal (z-score),[36],0.191
same,glycan array binding signal (z-score),[37],-0.355
same,glycan array binding signal (z-score),[38],-0.362
same,glycan array binding signal (z-score),[39],1.91
same,glycan array binding signal (z-score),[40],4.31
